Compound activity: PubChem BioAssay, several laboratories
LANA-H2B inh: blockers of LANA interaction with H2A/H2B – biochemical, FP readout, HTS, primary screen; inhibition, % (no concentration beside the values); AID 2629, 2010; Protein LANA1 (Human herpesvirus 8 type P (isolate GK18)), Q9QR71; 320,000 compounds, 0.6% hits; cell-free LANA-H2A/H2B peptide, fluorescence polarization; in the data active means inhibition mostly above about 10%, no sharp cut-off; inactive means mostly below about 6.7%
Target sequence (Q9QR71 whole entry, looked up): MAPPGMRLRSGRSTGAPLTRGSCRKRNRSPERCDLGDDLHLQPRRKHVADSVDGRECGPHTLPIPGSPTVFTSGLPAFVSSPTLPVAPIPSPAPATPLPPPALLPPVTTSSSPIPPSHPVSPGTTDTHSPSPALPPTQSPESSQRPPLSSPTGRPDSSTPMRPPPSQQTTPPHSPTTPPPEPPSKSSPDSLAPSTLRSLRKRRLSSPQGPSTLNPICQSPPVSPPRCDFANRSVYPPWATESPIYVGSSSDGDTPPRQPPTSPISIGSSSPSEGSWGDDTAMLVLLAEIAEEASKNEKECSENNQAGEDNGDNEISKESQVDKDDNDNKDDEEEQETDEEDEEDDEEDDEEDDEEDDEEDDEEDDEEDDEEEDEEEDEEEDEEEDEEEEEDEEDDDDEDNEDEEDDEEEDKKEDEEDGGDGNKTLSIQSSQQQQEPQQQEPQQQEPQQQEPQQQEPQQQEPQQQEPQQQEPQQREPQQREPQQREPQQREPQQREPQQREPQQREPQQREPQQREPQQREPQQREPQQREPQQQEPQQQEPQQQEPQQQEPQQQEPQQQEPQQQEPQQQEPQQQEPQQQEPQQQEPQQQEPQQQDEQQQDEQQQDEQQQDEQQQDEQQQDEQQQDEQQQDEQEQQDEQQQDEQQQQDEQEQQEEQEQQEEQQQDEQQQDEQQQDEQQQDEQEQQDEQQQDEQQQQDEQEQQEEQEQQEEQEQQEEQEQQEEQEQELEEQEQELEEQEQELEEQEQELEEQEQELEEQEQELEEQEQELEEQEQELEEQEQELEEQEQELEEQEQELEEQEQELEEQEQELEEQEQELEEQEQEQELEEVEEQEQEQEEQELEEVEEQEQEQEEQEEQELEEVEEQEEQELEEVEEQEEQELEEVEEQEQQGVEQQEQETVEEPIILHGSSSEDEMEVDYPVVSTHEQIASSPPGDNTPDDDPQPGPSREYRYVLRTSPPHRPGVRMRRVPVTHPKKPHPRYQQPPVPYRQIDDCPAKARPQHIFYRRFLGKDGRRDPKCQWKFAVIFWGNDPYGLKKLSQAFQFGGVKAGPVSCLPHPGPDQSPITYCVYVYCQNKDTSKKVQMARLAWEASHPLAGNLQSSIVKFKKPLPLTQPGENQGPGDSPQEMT
HDAC3 inhib: HDAC3 deacetylase inhibitors, primary screen, biochemical, fluorescence, cell-free homogeneous; recombinant HDAC3, fluorogenic peptide/trypsin coupled; inhibition, % at 8.3 µM; 320,000 compounds, 0.15% hits; AID 2718, 2010; in the data active means inhibition above about 26%, passing the limit was not always enough
A3A deaminase: APOBEC3A ssDNA deaminase inhibitors, primary screen, selectivity assay for APOBEC3G inhibitor project, biochemical, FAM/TAMRA oligo cleavage fluorescence | recombinant A3A, FAM/TAMRA ssDNA deamination fluorescence | DNA dC->dU-editing enzyme APOBEC-3A (Homo sapiens), P31941 | inhibition, % at 20 µM | 330,000 compounds, 0.41% hits;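 active means at least 40% inhibition at 20 µM here, with at most 30% in a related deaminase screen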;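 further: plate controls were A3A with DMSO for no effect and wells lacking A3A enzyme for full effect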
A3G deaminase: APOBEC3G DNA deaminase inhibitors, primary screen, biochemical, fluorescence, single-stranded DNA substrate, uHTS | DNA dC->dU-editing enzyme APOBEC-3G (Homo sapiens), Q9HC16 | recombinant A3G, ssDNA deamination FAM/TAMRA fluorescence | inhibition, % at 20 µM | 330,000 compounds, 0.28% hits;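 active means inhibition of at least 40% at 20 µM, with no more than 30% in the related APOBEC3A deaminase screen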;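 further: plate controls were DMSO wells with A3G for no effect and wells lacking A3G enzyme for full effect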
An asterisk follows results filed as active; / = no result given. Shown are actives, neighbours in structure and some others; about 1.4% of the full set was active somewhere.

SMILES	LANA-H2B inh	HDAC3 inhib	A3A deaminase	A3G deaminase
CCCCOc1ccc(C(=O)O)cc1	5	-4	-1	-5
COc1ccc2c(COC(=O)CC3Sc4ccccc4NC3=O)cc(=O)oc2c1 (stereo not given)	15*	-2	9	0
CCN(CC)C1=CC(=[N+]2CCCC2)CC(C)(C)C1	1	7	54	46
Cc1cc(C)c(C(N)=O)c(SCC(=O)c2cc(C)n(-c3cc(C)on3)c2C)n1	0	-2	-6	-4
CC(Sc1nnc(N)s1)C(=O)Nc1nccs1 (stereo not given)	-2	-6	-2	-3
COC(=O)C1CCN(C(=O)c2ccc(SC)cc2OC)CC1	12*	4	-1	0
CC(=O)c1cccc(OC(=O)C2=CC=CN3CCS(=O)(=O)N=C23)c1	47*	-25	0	-8
Nc1ccc2nc3c(=O)n(CCc4ccccc4)c(=O)[nH]c3nc2c1	6	-4	-18	-28
CCOC(=O)C1CCCN(C(=O)C2c3ccccc3Oc3ccccc32)C1 (stereo not given)	71*	0	-13	-23
O=C(O)CCCNc1cc(N2CCN(C(=O)c3ccco3)CC2)c2noc3c2c1C(=O)c1ccccc1-3	14	9	53	79
CCN(CC)c1ccc(S(=O)(=O)N2CCOCC2)cc1NC(=O)CN1CCc2ccccc2C1	33*	1	-4	-5
CC(C(=O)Nc1ccccc1)N1CCN(C(=O)c2ccco2)CC1 (stereo not given)	68*	-1	4	1
CCOc1ccccc1Cn1c(=O)sc2ccccc21	37*	1	-2	-7
Nc1nc(-c2ccccc2)c(-c2ccccc2)o1	29*	-3	-1	-2
CCN(CC)CCOC(=O)C1(c2ccccc2)CCCC1	36*	-9	-3	-6
O=C(N/C(=C\c1ccc([N+](=O)[O-])cc1)C(=O)N1CCCCC1)c1ccccc1	13*	0	-2	-10
CC1Sc2ccc(S(=O)(=O)CCC(=O)N3CCN(c4cccc(Cl)c4)CC3)cc2NC1=O (stereo not given)	30*	2	-3	-7
COc1ccc(N2CCN(C(=O)CN(C)S(=O)(=O)c3cc(C)ccc3OC)CC2)cc1	4	-10	-3	-5
O=c1[nH]c(Cc2ccccc2)nc2c1oc1ccccc12	8.2*	-6	6	-1
COc1ccc(C(=O)Nc2nnc(S(=O)(=O)Cc3ccc(F)cc3)s2)cc1	18*	3	-5	-6
Cc1onc(-c2c(F)cccc2Cl)c1C(=O)OCC(=O)c1c[nH]c2ccccc12	29*	4	7	6
O=C(NNS(=O)(=O)c1ccc(Br)cc1)c1cccs1	17*	-8	-2	-7
O=C(CCc1nc2sc3c(c2c(=O)[nH]1)CCCC3)NCCOc1ccccc1	-5	2	0	-7
CCOC(=O)C1=C(C)N=C2SC(C(=O)OC)=CC(=O)N2C1c1ccc(OC)cc1 (stereo not given)	-2	1	6	-6
COc1cccc(COC(=O)C2CCN(S(=O)(=O)c3ccc(C)cc3)CC2)c1OC	3	2	-1	-5
SMILES	LANA-H2B inh	HDAC3 inhib	A3A deaminase	A3G deaminase
CC(C)C(=O)NC(c1ccc(N(C)C)cc1)c1c(O)ccc2ccccc12 (stereo not given)	27*	3	7	0
CC(=O)N1CCN(C(=O)CCN(c2ccccc2)S(=O)(=O)c2ccc(C)cc2)CC1	1	1	2	-1
COc1ccc(NC(=O)c2ccco2)cc1NC(=O)c1ccc(Br)o1	-4	-1	1	-6
S=c1[nH]nc(-c2cc(-c3ccccc3)n[nH]2)n1/N=C/c1ccc(Cl)c(Cl)c1	-1	-7	-2	13
CNc1nnc(C(F)(F)F)s1	16*	1	-5	-4
CC1(C)NC(C(=O)O)Cc2c1[nH]c1ccccc21 (stereo not given)	7.0*	-2	2	-4
CC(C)C(=O)Nc1nnc(CCN2CCOCC2)s1	18*	-3	-3	-8
COc1ccc(C(C)(C)C)cc1NC(=O)COC(=O)CSCc1c(C)noc1C	/	/	-2	-5
